Our source for the outcome and AC50 values is PubChem BioAssay (EPA / NIEHS).

The nature of experiment [1]: Tanguay_ZF_120hpf_SOMI_legacy: (Legacy) Oregon State University Tanguay Lab 120 Hour Post-fertilization zebrafish Assay for Somite Malformation (AID 2283647). An outline of the steps: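 Read-out: presence or absence of somite malformation in 120 hpf larvae, gain-of-signal relative to DMSO baseline. Embryos lacked chorion (pronase, 4 hpf) and were exposed statically from 6 hpf at 28C; dead larvae not scored.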

The nature of experiment [2]: Tanguay_ZF_120hpf_PFIN_legacy: (Legacy) Oregon State University Tanguay Lab 120 Hour Post-fertilization zebrafish Assay for Pectoral Fin Malformation (AID 2283648).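 Further: each larva judged yes or no for fin defect by brightfield with dead larvae skipped.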 An outline of the steps: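 5D WT zebrafish; pronase dechorionation 4 hpf; 1 embryo/well at 6 hpf; static exposure to 120 hpf, 28C, sealed, foil-covered; final DMSO 0.64% v/v; 5 uM trimethyltin chloride positive control; fin defect scored yes/no.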

Experiment [3] can be described thus: Tanguay_ZF_120hpf_CFIN_legacy: (Legacy) Oregon State University Tanguay Lab 120 Hour Post-fertilization zebrafish Assay for Caudal Fin Malformation (AID 2283649). An outline of the steps:
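Binary presence or absence of caudal fin malformation at 120 hpf, read by brightfield microscopy, with DMSO as baseline. Larvae came from 5D wild-type embryos exposed statically from 6 hpf at 28C after pronase dechorionation.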

A short description of experiment [4]: Tanguay_ZF_120hpf_CIRC_legacy: (Legacy) Oregon State University Tanguay Lab 120 Hour Post-fertilization zebrafish Assay for Circulatory Malformation (AID 2283651). An outline of the steps: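 Using wild-type Tropical 5D zebrafish, we exposed dechorionated embryos from 6 to 120 hpf in embryo medium with 0.64% DMSO. Circulatory defects were scored as present or absent; 5uM trimethyltin chloride served as positive control.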

Read-out in experiment [5]: solute carrier (SLC22A6), SLC22A6 (gene 9356)
Nature of the experiment: LTEA_HepaRG_SLC22A6: Life Technologies and Expression Analysis (LTEA) Assay for solute carrier (SLC22A6) using HepaRG (AID 2283653; active means hit-call score of the fitted dose curve at least 0.9, where 1 is the maximum; inactive means score below 0.9). Particulars: mRNA level, 48 h; actives raise or lower the signal. An outline of the steps:
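Read-out is SLC22A6 transcript level by qRT-PCR, normalised to three housekeeping genes and fitted for gain or loss relative to 0.5% DMSO vehicle. Human HepaRG cells received chemicals at up to 100 uM for 48 h.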

Experiment [6] in a line: Tanguay_ZF_120hpf_SWIM_legacy: (Legacy) Oregon State University Tanguay Lab 120 Hour Post-fertilization zebrafish Assay for Swim Bladder Malformation (AID 2283654).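 Further: swim bladder malformation in each larva scored yes or no under brightfield.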 An outline of the steps: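 Embryos lacking chorions were exposed individually and statically to test chemical from 6 to 120 hpf at 28C, with 0.64% DMSO as vehicle. At 120 hpf, swim bladder malformation was recorded as present or absent by brightfield microscopy.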

A short description of experiment [7]: Tanguay_ZF_120hpf_TRUN_legacy: (Legacy) Oregon State University Tanguay Lab 120 Hour Post-fertilization zebrafish Assay for Truncated Body (AID 2283655). An outline of the steps: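 Truncated body is recorded as a binary endpoint at 120 hpf by brightfield imaging of wild-type 5D larvae. Exposure runs statically from 6 hpf at 28C with 0.64% DMSO; embryos dying earlier are not scored.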

A short description of experiment [8]: Tanguay_ZF_120hpf_NC_legacy: (Legacy) Oregon State University Tanguay Lab 120 Hour Post-fertilization zebrafish Assay for Notochord and Tail Malformation (AID 2283656). An outline of the steps:
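Dechorionated 5D zebrafish, 1/well from 6 hpf; static exposure to 120 hpf, 28C, sealed, dark; final DMSO 0.64% v/v. NC scored binary (present/absent); dead embryos not scored. Fit vs DMSO baseline, gain direction.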

Read-out in experiment [9]: solute carrier (SLC10A1), SLC10A1 (gene 6554)
Nature of the experiment: LTEA_HepaRG_SLC10A1: Life Technologies and Expression Analysis (LTEA) Assay for solute carrier (SLC10A1) using HepaRG (AID 2283657; active means hit-call score of the fitted dose curve at least 0.9, where 1 is the maximum; inactive means score below 0.9). Particulars: mRNA level, 48 h; actives raise or lower the signal. An outline of the steps: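 Transcript levels were measured by qRT-PCR after human HepaRG cells received test chemical for 48 hours, up to 100 uM in half-log dilutions. Values come from bidirectional concentration-response fitting relative to 0.5% DMSO vehicle.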

Read-out in experiment [10]: matrix metalloproteinase-1 (MMP1), MMP1 (gene 4312)
In words: LTEA_HepaRG_MMP1: Life Technologies and Expression Analysis (LTEA) Assay for matrix metalloproteinase-1 (MMP1) using HepaRG (AID 2283658; active means hit-call score of the fitted dose curve at least 0.9, where 1 is the maximum; inactive means score below 0.9). To be noted: mRNA level, 48 h; actives raise or lower the signal. An outline of the steps: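 HepaRG, ~100,000 cells/well, 48 h pre-culture; serum-free induction medium; test chemical 8 conc (max 100 uM, half-log), duplicate, 48 h; 0.5% DMSO; qRT-PCR MMP1, housekeeping-normalized; gain/loss fit vs DMSO.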

Experiment [11] is described as follows: Tanguay_ZF_120hpf_TR_legacy: (Legacy) Oregon State University Tanguay Lab 120 Hour Post-fertilization zebrafish Assay for Touch Response (AID 2283667). An outline of the steps:
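5D WT embryos; static exposure to 120 hpf, 28C, sealed/dark; DMSO 0.64% v/v final. TR scored present/absent; dead embryos excluded. Pos ctrl 5uM trimethyltin chloride.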

Read-out in experiment [12]: Cytochrome P450 (CYP24A1_1), CYP24A1 (gene 1591)
In words: LTEA_HepaRG_CYP24A1_1: Life Technologies and Expression Analysis (LTEA) Assay for Cytochrome P450 (CYP24A1_1) using HepaRG (AID 2283671; active means hit-call score of the fitted dose curve at least 0.9, where 1 is the maximum; inactive means score below 0.9). To be noted: mRNA level, 48 h; actives raise or lower the signal. An outline of the steps:
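In this test, gene induction or suppression of CYP24A1 in human HepaRG liver cells is measured by qRT-PCR after 48 h chemical treatment (eight concentrations, maximum 100 uM). Values are fitted bidirectionally relative to DMSO.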

Experiment [13] can be described thus: CCTE_Padilla_ZF_144hpf_TERATOSCORE: (Legacy) CCTE's 144 Hour Post-fertilization zebrafish Assay Teratoscore, Padilla Lab (AID 2283679; active means hit-call score of the fitted dose curve at least 0.9, where 1 is the maximum; inactive means score below 0.9;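 on AC50: zebrafish embryos with chorions exposed by immersion from 6-8 hpf to 5 dpf with daily renewal; teratogenicity score from eye scoring of death hatching and malformations at 144 hpf; higher score means more developmental defects relative to DMSO baseline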). An outline of the steps: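 Larvae scored by eye at 144 hpf for death, hatching and malformations after a day in clean Hanks'. Before that, daily-renewed exposure at 80 uM (0.4% DMSO, 26C) from roughly 6-8 hpf through 5 dpf, 4 embryos per chemical.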

Experiment [14] in a line: Tanguay_ZF_120hpf_PIG_legacy: (Legacy) Oregon State University Tanguay Lab 120 Hour Post-fertilization zebrafish Assay for Pigmentation Malformation (AID 2283650). An outline of the steps:
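Pronase dechorionation at 4 hpf; embryos plated at 6 hpf, one per well; static exposure, sealed and foil-covered, 28C, to 120 hpf; pigmentation read by brightfield, binary; DMSO 0.64% baseline, 5uM trimethyltin chloride positive control.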

Experiment [15] deals with Thyroperoxidase (TPO), gene 54314. In words: CCTE_Simmons_AUR_rTPO: CCTE's Amplex UltraRed Assay for Thyroperoxidase (TPO) Inhibition, Simmons Lab (AID 2283662).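 Further: potency for loss of signal meaning inhibition of peroxidase activity.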 An outline of the steps: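 Rat thyroid microsomes (5 ug protein) were incubated with test compound (8 concentrations, 5 nM–87.5 uM final, 0.5% DMSO), 25 uM Amplex UltraRed and 300 uM H2O2 in 200 mM phosphate buffer for 30 min at 37C in the dark; fluorescence read at 544/590 nm.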

The nature of experiment [16]: CCTE_Simmons_CellTiterGLO_HEK293T: Viability Assessment in CCTE's Assays for Thyroperoxidase (TPO) Inhibition, Simmons Lab (AID 2283665).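 On AC50: cells exposed to compound for 24 h before readout; actives reduce ATP signal below DMSO vehicle meaning cytotoxicity.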 An outline of the steps:
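Cytotoxicity counter-screen: human HEK293T cells in low-serum (1% FBS) medium receive test chemical, 5 nM to 87.5 uM final, for 24 h; ATP is quantified by luciferase luminescence.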

Experiment [17] can be described thus: STM_H9_OrnithineISnorm_perc: Stemina devTOX quickPredict H9 human embryonic stem cell (hESC)-based Assay for Ornithine (ORN) Metabolite Biomarker, Normalized (AID 2283712; active means hit-call score of the fitted dose curve at least 0.9, where 1 is the maximum; inactive means score below 0.9;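 further: ornithine released into spent medium during last day measured by mass spectrometry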). An outline of the steps:
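Cells: undifferentiated H9 hESC. Dosing: 72 h, media replaced every 24 h. Sample: final 24-h conditioned media, 40% acetonitrile. Read: UPLC-HRMS ornithine area vs 13C standard, % DMSO control.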

The nature of experiment [18]: STM_H9_CystineISnorm_perc: Stemina devTOX quickPredict H9 human embryonic stem cell (hESC)-based Assay for Cystine (CYSS) Metabolite Biomarker, Normalized (AID 2283713; active means hit-call score of the fitted dose curve at least 0.9, where 1 is the maximum; inactive means score below 0.9). An outline of the steps:
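Secreted cystine was measured by UPLC-HRMS in H9 hESC medium after 72h compound exposure with 24-hourly replenishment. Values are standard-normalized areas relative to 0.1% DMSO.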

The nature of experiment [19]: STM_H9_OrnCyssISnorm_ratio: Stemina devTOX quickPredict H9 human embryonic stem cell (hESC)-based Assay for Ornithine (ORN):Cystine (CYSS) Ratio (AID 2283714). An outline of the steps: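 Steps: H9 hESCs in pluripotent state dosed 72h, medium plus compound renewed every 24h; conditioned medium from the final 24h deproteinized in 40% acetonitrile; ORN and CYSS quantified by UPLC-HRMS with C13 spike-ins; ratio relative to vehicle.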

Records with an inconclusive call do not appear. Calls of active or inactive are those of the source. How the source made its calls, unless noted: active means hit-call score of the fitted dose curve at least 0.9, where 1 is the maximum; inconclusive means response in the unintended direction; inactive means score below 0.9.

As to `CCCCCCCCCCCCO`, the outcome in [1], in experiment [2], in [3], in experiment [4], in experiment [5] and in [6] was inactive. The compound was called inactive in experiment [7], in experiment [8], in [9], in experiment [10], in experiment [11] and in [12]. Moreover, the AC50 in experiment [13] was 62.8 µM (active).

Consider `O=c1[nH]sc2ccccc12`, for which the result in [1], in experiment [2], in experiment [3], in experiment [4], in [6] and in experiment [7] was inactive. Besides, the compound was called inactive in [8] and in experiment [11].

On to `c1ccc2n[nH]nc2c1`, for which the result in [1], in [2], in experiment [3], in [14], in [4] and in [6] was inactive. In addition, the call in experiment [7], in experiment [8], in experiment [11] and in [13] was inactive.

Turning to `Cc1oc2c(NC(=O)c3c(Cl)cccc3Cl)cccc2c1C(C)(C)O`, the result in [1], in experiment [2], in experiment [3], in [4], in experiment [6] and in [7] was inactive. Further, the compound was classed as inactive in experiment [8] and in experiment [11].

For `CCCCCCCCOC(=O)c1cc(O)c(O)c(O)c1`, the compound was called inactive in experiment [1], in experiment [2], in [3], in [4], in [6] and in experiment [7]. The outcome in [8] and in experiment [11] was inactive. The AC50 in experiment [15] was 0.921 µM (active); in experiment [16], 7.69 µM (active); in experiment [17], 2.13 µM (active); in experiment [18], 2.47 µM (active); in experiment [19], 2.54 µM (active).

For `O=C(Nc1ccc(Cl)cc1)Nc1ccc(Cl)c(Cl)c1`, the compound was classed as inactive in experiment [1], in experiment [2], in [3], in [4], in [6] and in [7]. For the same compound, the outcome in experiment [8], in experiment [11], in experiment [18] and in [19] was inactive. Further, the values for the AC50 in experiment [15], in experiment [16] and in experiment [17] were 18.9 µM (active), 1.73 µM (active) and 0.000976 µM (active), respectively.

Take `Oc1ccc2ccccc2c1`: the outcome in [1], in experiment [2], in experiment [4], in experiment [6], in [8] and in experiment [16] was inactive. The AC50 in experiment [3] was 10.4 µM (active); in experiment [7], 50.2 µM (active); in experiment [15], 3.13 µM (active); in experiment [11], 33.6 µM (active); in experiment [13], 57.1 µM (active).

For the compound `c1ccc(C[n+]2cccc3ccccc32)cc1`, the compound was called inactive in experiment [1], in experiment [2], in experiment [3], in [14], in [4] and in experiment [7]. For the same compound, the result in experiment [8], in [11] and in experiment [13] was inactive.

Take `CCN(Cc1cccc(S(=O)(=O)O)c1)c1ccc(C(=C2C=CC(=[N+](CC)Cc3cccc(S(=O)(=O)O)c3)C=C2)c2ccccc2S(=O)(=O)[O-])cc1`: the compound was called inactive in [1], in [2], in experiment [3], in [14], in experiment [4] and in experiment [7]. For the same compound, the outcome in experiment [11] and in experiment [13] was inactive. The AC50 was 19.2 µM (active) in experiment [15] and 4.21 µM (active) in experiment [16].

Usually AC50 stands for the concentration giving half of the maximal activity seen.
